Laboratory results taken from PubChem BioAssay (NCATS).
Results filed as inconclusive are left out. A number with no mark means an inactive call. The source made the active and inactive calls. Calls follow the shape of the dose curve; as a rule, active = well fitted cell-killing curve with a large enough effect; inconclusive = small, poorly fitted or top-dose-only effect; inactive = no such curve, though single readings can be large or run the other way.

Assay: qHTS of pediatric cancer cell lines to identify multiple opportunities for drug repurposing: Primary screen for SJ-GBM2 cells (AID 1347091)
Conditions: SJ-GBM2 viability, CellTiter-Glo luminescence, 48 h; series mostly up to 46 µM; activity change, negative = cytotoxic: at the top concentration
Description: Drug repurposing or repositioning has been offered as a strategy for drug development in oncology programs. This approach has special potential for childhood cancers and other rare or orphan diseases, where the expected return on new drug development has been a disincentive to pharmaceuticals.
In this project we exploit the poly-pharmacology of drugs to discover new indications via phenotypic screening of a panel of 19 well-characterized cell lines derived from solid tumors seen in children and adolescents. The goal is to identify approved drugs with previously unrecognized anticancer properties that has the potential to reveal new mechanisms and biological processes involved in carcinogenesis or drug resistance. We employed a titration-based paradigm (quantitative high-throughput screening or qHTS), where all compounds were tested at multiple concentrations for their effect on cell viability. Concentration-response curves (CRCs) were derived directly from the primary screen, and both potency and efficacy values were used to identify compounds with robust bioactivity profiles. We screened the NIH Chemical Genomics Center (NCGC) Pharmaceutical Collection (NPC) and Mechanism Interrogation Plate (MIPE) small molecule collections of approved and investigational compounds against these cell lines; and measured metabolically active cells after 48 hours of compound treatment as a proxy for cell viability.
Assay Submitter: Nathalia J. Martinez, National Center for Advancing Translational Sciences, National Institutes of Health, Rockville, MD, USA; email: natalia.martinez@nih.gov
[1] Shen, M et al. Quantitative high-throughput phenotypic screening of pediatric cancer cell lines identifies multiple opportunities for drug repurposing. Oncotarget 2017 Dec 19;9(4):4758-4772. PMID 29435139.
The cells were obtained from University of North Carolina (UNC), Pediatric Preclinical Testing Program (PPT), and Coriell Institute (CI).
qHTS cell viability assay:
Cells were assayed in growth media at a density of 500-1,000 cells/well. Five microliters of cells were dispensed into 1,536-well, white, solid-bottom, TC-treated plates (Greiner Bio One) using a multidrop dispenser and incubated at 37 degrees C, 5% CO2, under a humidified atmosphere for 5 hours. Twenty-three nanoliters of compounds and controls (neutral control DMSO or positive control bortezomib at final concentration of 2.3 µM) were subsequently transferred by Kalypsys pintool. For primary screens, the MIPE collection was tested at 11-point dilutions (final concentrations range from 0.78 nM to 46 µM) and the NPC collection at 8-point dilutions (final concentrations range from 0.59 nM to 46 µM). Compounds tested in follow-up screens were assayed at 11-point dilutions. Cells were incubated for 48 hours, followed by addition of 3 uL of CellTiter-Glo (Promega). After a 15 min incubation at room temperature, samples were analyzed for luminescence intensity using a ViewLux High-throughput CCD imager equipped with clear filters.
Potency is read from the fitted curve at half-maximal effect.

SMILES	activity change, negative = cytotoxic	Potency
C[C@H]1O[C@@H](n2cc(F)c(=O)[nH]c2=O)[C@H](O)[C@H]1O	12.7%	
CC(=O)N1CCN(c2ccc(OCc3nn(C)c(C)c3-c3cccc4c(CCCOc5cc(C)c(Cl)c(C)c5)c(C(=O)O)n(Cc5cccnc5)c34)cc2)CC1		23.5 µM (active)
CC[C@@H]([C@H](C)O)n1ncn(-c2ccc(N3CCN(c4ccc(OCC5CO[C@@](Cn6cncn6)(c6ccc(F)cc6F)C5)cc4)CC3)cc2)c1=O (stereo not given in full)		18.7 µM (active)
Cc1ccc(NC(=O)c2cccc(N(C)C)c2)cc1NC(=O)c1ccc(O)cc1	-6.78%	
CN1C(=O)C[C@H](C(=O)N[C@@H](Cc2cnc[nH]2)C(=O)N2CCC[C@@H]2C(N)=O)NC1=O	-1.72%	
Cc1cc2nc3c(=O)[nH]c(=O)nc-3n(CC(O)C(O)C(O)CO)c2cc1C (stereo not given)	9.5%	
N#CC(c1ccnc(NCCc2cccnc2)n1)c1nc2ccccc2s1 (stereo not given)		9.35 µM (active)
NS(=O)(=O)c1cc(Cl)c(Cl)c(S(N)(=O)=O)c1	14.3%	
Cc1cccc2c1CC[C@H](CN1CCC(c3c(Cl)cccc3Cl)CC1)C[C@@H]2O	-9.1%	
O=C(Nc1ccc(OC(F)(F)F)cc1)c1sccc1NCc1ccnc2ccccc12	-0.009%	
CC1(C)C(N(O)C(=O)Nc2ccc(Cl)cc2)N(c2ccc(Cl)cc2)C(=O)N1CC(=O)NN=CC=Cc1ccc([N+](=O)[O-])o1 (stereo not given)		18.7 µM (active)
NC[C@H]1O[C@H](O[C@@H]2[C@@H](O)[C@@H](O[C@H]3O[C@H](CO)[C@@H](O)[C@H](N)[C@@H]3O)[C@H](N)C[C@@H]2N)[C@H](O)[C@@H](O)[C@H]1O	0.862%	
CCCCC(C)(C)[C@H](O)C=C[C@H]1[C@H](O)CC(=O)[C@H]1CC=CCCCC(=O)O	-6.53%	
Cc1csc(-c2nnc(Nc3ccc(Oc4ncccc4-c4ccnc(N)n4)cc3)c3ccccc23)c1		0.003 µM (active)
CCOC(=O)[C@@H](N)CCC(=O)N[C@@H](CSCc1ccccc1)C(=O)N[C@@H](C(=O)OCC)c1ccccc1	5.68%	
O=C(Nc1cccc(C(F)(F)F)c1)Nc1cc(S(=O)(=O)NC2CC2)ccc1-c1ccsc1		26.4 µM (active)
CC1CNc2c(cccc2S(=O)(=O)N[C@@H](CCCN=C(N)N)C(=O)N2CC[C@@H](C)C[C@@H]2C(=O)O)C1 (stereo not given in full)		18.7 µM (active)
C=C1[C@H](n2cnc3c(=O)[nH]c(N)nc32)C[C@H](O)[C@H]1CO		0.0235 µM (active)
N#Cc1c(N(CC(=O)O)CC(=O)O)sc(C(=O)O)c1CC(=O)O	21.3%	
CN1CCc2c(n(Cc3ccc(C(=O)NO)cc3)c3ccccc23)C1		16.6 µM (active)

SMILES	activity change, negative = cytotoxic	Potency
CC(NCCc1ccc(O)cc1)C(O)c1ccc(O)cc1 (stereo not given)	10.2%	
C[C@@]1(C(=O)Nc2ccc(F)nc2)CCCN1c1nc(Nc2cc(C3CC3)[nH]n2)c2cccn2n1		0.187 µM (active)
NCc1c[nH]c(=S)n1[C@H]1CCc2c(F)cc(F)cc2C1		26.4 µM (active)
CC(C)(F)C[C@H](N[C@@H](c1ccc(-c2ccc(S(C)(=O)=O)cc2)cc1)C(F)(F)F)C(=O)NC1(C#N)CC1		14.8 µM (active)
O=C(O)CCNc1cc(N2CCc3ccccc3CC2)nc(-c2ccccn2)n1	-8.1%	
C[C@]12CC[C@@H]3c4ccc(O)cc4CC[C@H]3[C@H]1[C@@H](O)[C@@H](O)[C@H]2O	22.9%	
CNC1[C@H](O)C(O[C@@H]2C(O)C(O[C@H]3O[C@H]([C@@H](C)NC)CC[C@H]3N)[C@@H](N)C[C@H]2N)OC[C@]1(C)O (stereo not given in full)	-0.597%	
COc1cc(C=CC(=O)O)ccc1O	10.6%	
CC(=O)NCCC(=O)N[C@@H](CCC(N)=O)C(=O)N[C@@H](CO)C(=O)N[C@@H](CCC(N)=O)C(=O)N[C@@H](CCC(N)=O)C(=O)N[C@H](C(=O)N[C@@H](Cc1ccccc1)C(=O)N[C@]1(C)CCCCCCC=CCCC[C@@](C)(C(=O)N[C@@H](CCC(N)=O)C(=O)N[C@@H](CC(N)=O)C(N)=O)NC(=O)[C@H](CC(C)C)NC(=O)[C@H](CC(C)C)NC(=O)[C@@H](CCCNC(=N)N)NC(=O)[C@H](Cc2c[nH]c3ccccc23)NC(=O)[C@H](CC(C)C)NC(=O)[C@H](CC(N)=O)NC1=O)[C@H](C)O	9.46%	
CCC[C@H](Nc1nc(-c2ccc(NC(=O)NCC)c(OC)c2)ncc1C)c1cccnc1		0.0105 µM (active)
CC(=O)O[C@]1(C(C)=O)CC[C@H]2[C@@H]3C=C(Cl)C4=CC(=O)[C@@H]5C[C@H]5[C@]4(C)[C@@H]3CC[C@@]21C		9.35 µM (active)
O=S(=O)(NCCNCC=Cc1ccc(Br)cc1)c1cccc2cnccc12		11.8 µM (active)
COC(=O)Nc1ccc(-c2nc(N3CCOCC3)c3cnn(C4CCN(C(=O)OC)CC4)c3n2)cc1		4.69 µM (active)
COc1cc(Cl)cn2c(-c3cccc(NC4CNC4)n3)cnc12		5.26 µM (active)
Oc1cc(O)cc(C=Cc2ccc(O)c(O)c2)c1	-20.3%	
Cc1nc(C(=O)NCC(=O)O)c(O)c2ccc(Oc3ccccc3)cc12	-11.7%	
CN[C@H]1[C@@H](O[C@@H]2[C@H](O[C@@H]3[C@@H](O)[C@@H](O)[C@@H](N=C(N)N)[C@@H](O)[C@@H]3N=C(N)N)O[C@H](C)[C@@]2(O)C=O)O[C@@H](CO)[C@@H](O)[C@H]1O	13.3% [at 9.22 µM]	
COc1cc2c(cc1OC)[C@@H]1Cc3ccc(OC)c(OC)c3CN1CC2	18.4%	
CCC(c1ccc(O)cc1)C(CC)c1ccc(O)cc1 (stereo not given)	-10.9%	
COc1ccc(Cn2ccc3ccc(C(=O)NO)cc32)cc1	2.9%	
